The source of these data is PubChem BioAssay AID1851 (National Center for Advancing Translational Sciences (NCATS), 2009).

Each structure is given as a SMILES string. About 5,700 (36%) of roughly 16,000 compounds were called active. About 24% were inconclusive and are not listed. Some of the results follow. Values without a mark were called inactive. Calls come from the whole dose curve; as a rule, active = well fitted curve in the direction sought with a large enough effect; inconclusive = small, poorly fitted or top-dose-only effect, or effect the other way; inactive = no such curve, though single readings can be large or run the other way.
% is set by controls: 0 for no effect and ±100 for the full control effect.

The target in this assay is Cytochrome P450 1A2 (Homo sapiens) (UniProt P05177). Briefly: Cytochrome panel assay with activity outcomes. The note with it: recombinant CYP, pro-luciferin dealkylation, luminescence, p450-cyp1a2; series mostly up to 57.1 µM.
Cytochrome P450 1A2 (Homo sapiens), sequence (P05177 whole entry, looked up): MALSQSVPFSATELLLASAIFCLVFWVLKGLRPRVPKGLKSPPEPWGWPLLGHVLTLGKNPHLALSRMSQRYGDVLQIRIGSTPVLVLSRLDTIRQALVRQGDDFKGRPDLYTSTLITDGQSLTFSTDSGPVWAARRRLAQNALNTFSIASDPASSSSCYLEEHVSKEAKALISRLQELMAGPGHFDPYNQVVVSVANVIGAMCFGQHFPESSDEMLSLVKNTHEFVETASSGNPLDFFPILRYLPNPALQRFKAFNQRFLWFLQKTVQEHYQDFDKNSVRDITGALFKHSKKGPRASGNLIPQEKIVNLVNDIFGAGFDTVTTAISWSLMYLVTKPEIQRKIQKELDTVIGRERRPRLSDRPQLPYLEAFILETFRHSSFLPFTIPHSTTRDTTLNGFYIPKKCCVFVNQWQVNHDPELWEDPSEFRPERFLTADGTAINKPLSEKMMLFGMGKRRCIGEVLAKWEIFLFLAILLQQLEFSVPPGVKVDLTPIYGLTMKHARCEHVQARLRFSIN
With `Cc1ccc(S(=O)(=O)N=Nc2c(O)[nH]c3cc(O)c(C(=O)O)cc23)cc1`, the activity, negative = inhibition was -15.8% [at 2.29 µM]. Usually AC50 stands for the concentration giving half of the maximal activity seen. For the compound `COc1ccc(/C=C2\CCCC3C2=NN(C(=O)c2ccco2)C3c2ccc(OC)c(OC)c2)cc1OC` (centres undefined), the AC50 result is “inactive”. Turning to `CCN(C(=O)COc1cc(=O)n(C)c2ccccc12)c1cccc(Cl)c1`, the AC50 was 15.8 µM (active). Same read-out and setting: in the case of `COCCNC(=O)CSc1nc2cc(OC)c(OC)cc2c(=O)n1Cc1ccco1` it was “inactive”. On the same count and under the same terms, in the case of `CCCS(=O)(=O)N1CCCC(C(=O)NCCCN2CCN(c3ccc(F)cc3)CC2)C1` (centres undefined) it was “inactive”; in that of `O=C(NNS(=O)(=O)c1ccc(Cl)cc1)c1cnn(-c2ccccc2)c1-n1cccc1`, 17.8 µM (active). Take `C1CCN(CC[C@@H]2CCCCN2)CC1`: the activity, negative = inhibition was -7.33% [at 11.4 µM]. Consider `O=C(NC12CC3CC(CC(C3)C1)C2)C12CC3CC(C1)CC(n1cnc(Cl)n1)(C3)C2`, for which the AC50 result was “inactive”. Still for that read-out and setting: in the case of `CCC(=O)O[C@@]1(C(=O)SCF)[C@@H](C)C[C@H]2[C@@H]3C[C@@H](F)C4=CC(=O)C=C[C@@]4(C)[C@]3(F)[C@@H](O)C[C@]21C` it was “inactive”; in that of `Cc1cc(C)n(-c2nc3c(c(=O)[nH]c(=O)n3C)n2CC(C)C)n1`, “inactive”; in that of `Cc1c(NC(=O)CCCOc2ccccc2)cccc1[N+](=O)[O-]`, 12.6 µM (active). As to `COc1cc(NC(=O)c2cc3nc(-c4ccccc4)cc(-c4ccccc4)n3n2)cc(OC)c1OC`, the AC50 entry was “inactive”. Take `Cc1c(Cl)cnc(NC(=O)COC(=O)CCS(=O)(=O)c2ccccc2)c1Cl`: the AC50 is 11.2 µM (active). The same measure, in the same setting: in the case of `Cc1ccc(C(c2nnnn2C2CCCC2)N2CCN3CCCC3C2)cc1` (centres undefined) it was “inactive”; in that of `O=C(N/N=C/c1cccc(C(F)(F)F)c1)C1CCN(c2ncc(C(F)(F)F)cc2Cl)CC1`, “inactive”. The same measure, in the same setting: the value for `CCOC(=O)C(=CNc1ncccc1C)C(=O)OCC` was 1.12 µM (active). `CC(C)c1nnc(NC(=O)CCC(=O)N2CCN(c3ccccn3)CC2)s1`: the AC50 result is “inactive”. Still for that read-out and setting: in the case of `COc1ccccc1CNc1nc(-c2ccc3c(c2)OCO3)nc2ccccc12` it was 0.631 µM (active); in that of `CC(C)NC[C@H](O)c1ccc(NS(C)(=O)=O)cc1`, “inactive”; in that of `C[C@@H]1CCC[C@H](C)N1NC(=O)c1ccc(Cl)c(S(N)(=O)=O)c1`, “inactive”. Still for that read-out and setting: in the case of `Cc1nc2c(n1C1CCCCC1)C(=O)c1ccccc1C2=O` it was 6.31 µM (active).

As for `Cc1oc(-c2cccc(Cl)c2)[n+]([O-])c1C`, the AC50 was 4.47 µM (active). For the compound `Nc1cccc2cnccc12`, the AC50 was 12.6 µM (active).

Take `CN(C)c1ccc(/C=C2/C(=O)N(c3ccc([N+](=O)[O-])cc3)N=C2N2CCOCC2)cc1`: the AC50 result is “inactive”. Still for that read-out and setting: the value for `CCc1ccc(Nc2ncccc2C#N)cc1` was 1.26 µM (active).

As for `CC(C)[C@H](CO)Nc1nc(Nc2ccc(C(=O)O)c(Cl)c2)c2ncn(C(C)C)c2n1`, the AC50 entry was “inactive”. As to `Cc1ccc(C)c(N2CCN(C(=O)C3CCN(S(=O)(=O)c4cccc5nsnc45)CC3)CC2)c1`, the AC50 result was “inactive”.

`O=c1cnc2cnc(Oc3ccccc3)nc2n1Cc1ccc(F)cc1`: the AC50 was 15.8 µM (active). Still for that read-out and setting: the value for `O=C(NCC1CCCO1)C(c1cccnc1)N(C(=O)Cc1cccs1)c1ccccc1` (centres undefined) was 12.6 µM (active); that for `Cn1cc(/C=C2/SC(=O)N(CC(=O)Nc3ccc4c(c3)OCO4)C2=O)c2ccccc21` was “inactive”. Still for that read-out and setting: the value for `CC(=O)NCCNc1nc(-c2ccc3c(c2)OCO3)nc2ccccc12` was 2.51 µM (active). With `CC(C)(C)NS(=O)(=O)c1ccc(NC(=O)C(Sc2ccccc2)c2ccccc2)cc1` (centres undefined), the AC50 entry is “inactive”. For `COc1ccccc1-c1cc(Nc2ccc(F)cc2)ncn1`, the AC50 was 2 µM (active).

With `Cn1nccc1C(=O)Nc1ccc(Cl)cc1`, the AC50 is 4.47 µM (active). Consider `FC(F)(F)c1ccccc1-c1nc(NC2CC2)c2ccccc2n1`, for which the AC50 was 0.398 µM (active). For `C[C@@H](COc1ccc(/C=C\c2ccccc2)cc1)[N+](C)(C)C`, the AC50 result was “inactive”. As to `CO[C@H]1[C@H](O[C@H]2O[C@@H](C)[C@@H](O[C@@H]3C[C@](C)(O)[C@H](OC(=O)CC(C)C)[C@H](C)O3)[C@@H](N(C)C)[C@@H]2O)[C@@H](CC=O)C[C@@H](C)[C@@H](O)/C=C\C=C/C[C@@H](C)OC(=O)C[C@H]1OC(C)=O`, the AC50 result was “inactive”. Turning to `COc1ccc(-n2c(=O)c(-c3cccs3)nc3cncnc32)cc1`, the AC50 is 10 µM (active). On the same count and under the same terms, the value for `O=P(O)(O)CCP(=O)(c1ccccc1)c1ccccc1` was “inactive”; that for `CC1Cc2ccccc2N1C(=O)c1cc2c(=O)n3ccccc3nc2n1C` (centres undefined) was 3.16 µM (active); that for `O=C1CCC(c2ccc(-n3ccnc3)cc2)=NN1` was 0.158 µM (active).

Consider `CCS(=O)(=O)N1CCCC(C(=O)NCCCOC(C)C)C1` (centres undefined), for which the AC50 result is “inactive”. The same measure, in the same setting: the value for `O=C(CSc1ccccc1)Nc1ccc(N2CCN(c3ccccc3)CC2)c(F)c1` was “inactive”; that for `COc1ccccc1CNc1nc(-c2c(C)noc2C)nc2ccccc12` was 0.631 µM (active). Turning to `CC[C@@]12CCCN3CCc4c(n(c5ccccc45)C(=O)C1)[C@H]32`, the activity, negative = inhibition was -9.85% [at 2.29 µM].

As to `O=C1C(O)=C(O)C(=O)C(O)=C1O`, the AC50 entry is “inactive”. Same read-out and setting: in the case of `CC1(C)OC(=O)N(Cc2ccco2)C1(C)O` (centres undefined) it was “inactive”.

In the case of `O=C1[C@@H]2[C@H]3[C@H](O)[C@H](O)C/C(=N/OCc4ccccc4)[C@@H]3CC[C@H]2C(=O)N1c1ccc(F)cc1F`, the activity, negative = inhibition is 4.37% [at 11.4 µM]. As for `Cc1cc(N)ccc1NC(=O)c1ccccc1`, the AC50 was 3.16 µM (active).

As for `Cc1cccc(OCC(=O)N/N=C\C=C\c2ccc3c(c2)OCO3)c1C`, the AC50 was 5.01 µM (active).

As for `CCOc1ccc(N2C(=O)c3cccnc3C2=O)cc1`, the AC50 result is “inactive”. On to `CN(C)CCn1nnnc1SCC1=C(C(=O)O)N2C(=O)[C@@H](NC(=O)Cc3csc(N)n3)[C@@H]2SC1`, for which the activity, negative = inhibition is -6.52% [at 25.6 µM]. With `COc1cc2cc3c4cc(OC)c(OC)cc4cc[n+]3c(C)c2cc1OC`, the activity, negative = inhibition is -21.4% [at 25.6 µM].

On to `NC(=O)C[C@H](NC(=O)Cc1ccc(O)cc1O)C(=O)O`, for which the AC50 entry was “inactive”. Same read-out and setting: in the case of `O=C(CC(=O)NN=C1CCCC1)NCCc1ccccc1` it was “inactive”; in that of `N#Cc1cccc(-c2nc3cnc(N4CCOCC4)nc3n(C3CC3)c2=O)c1`, 2.51 µM (active); in that of `N#Cc1cc(-c2ccc(Cl)cc2)cnc1Sc1ccccc1`, 0.398 µM (active). Consider `CN(C)c1ncnc2ccc(-c3cccnc3)cc12`, for which the AC50 is 0.2 µM (active). For `CC(=O)Nc1c2c3c(cccc3n(C)c1=O)C(=O)c1ccccc1-2`, the AC50 is 2.51 µM (active).

As for `CCOC(=O)NCc1ccc2c(c1)cc(C)n2C`, the AC50 was 2 µM (active). The same measure, in the same setting: in the case of `O=C(c1cccc(F)c1)N1CCC[C@@]2(CCN(c3ccncc3)C2)C1` it was “inactive”. On the same count and under the same terms, the value for `COc1ncc2nc(-c3cc(F)cc(F)c3)c(=O)n(CCC#N)c2n1` was 6.31 µM (active). For `NCCSCCC(=O)O`, the activity, negative = inhibition was -2.89% [at 11.4 µM].

On to `Cc1ccc(CNC(=O)C2CC(c3ccccc3[N+](=O)[O-])=NO2)o1` (centres undefined), for which the AC50 was 6.31 µM (active).
